Inconclusive results are not listed. Calls of active or inactive are those of the source. Unless noted, the call rests on the fitted dose curve; in most records, active means well fitted curve in the direction sought with a large enough effect; inconclusive means small, poorly fitted or top-dose-only effect, or another doubt; inactive means no such curve, though single readings can be large; an effect the other way counts as inactive or inconclusive.
Key:
[1] = qHTS for differential inhibitors of proliferation of Plasmodium falciparum line GB4 (AID 1816);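 further: parasite growth measured after 72 h incubation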
[2] = qHTS for differential inhibitors of proliferation of Plasmodium falciparum line 3D7 (AID 1876);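 further: parasite growth measured after three days of culture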
[3] = qHTS for differential inhibitors of proliferation of Plasmodium falciparum line D10 (AID 1877);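 further: parasites grown with compound for 72 h before DNA staining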
[4] = qHTS for differential inhibitors of proliferation of Plasmodium falciparum line Dd2 (AID 1882);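 further: series mostly up to about 29 µM; compound exposure of 72 h on infected erythrocytes; nearly all actives have a fitted effect of over 65% in size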
Method in brief: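 RBC culture, 0.3% parasitemia / 2.5% Hct final; cpd added by pin tool in DMSO; 72 h, 37 C, 5% CO2; lysis buffer + SYBR Green I, o/n RT dark; FI 485/535; norm. to artemisinin 0.29 uM and DMSO.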

[5] = qHTS for differential inhibitors of proliferation of Plasmodium falciparum line W2 (AID 1883);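 further: parasites grown with compound for 72 h before lysis and staining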
[6] = qHTS for differential inhibitors of proliferation of Plasmodium falciparum line HB3 (AID 1886);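 further: parasites grown with compound for 72 h before SYBR Green readout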
[7] = molecular target: Ferritin light chain (Equus caballus) (UniProt P02791); assay: qHTS Validation Assay for Identification of Novel General Anesthetics (AID 2323); further: series mostly up to about 77 µM
Chain of Ferritin light chain (Equus caballus) (P02791 2-175 limits assumed): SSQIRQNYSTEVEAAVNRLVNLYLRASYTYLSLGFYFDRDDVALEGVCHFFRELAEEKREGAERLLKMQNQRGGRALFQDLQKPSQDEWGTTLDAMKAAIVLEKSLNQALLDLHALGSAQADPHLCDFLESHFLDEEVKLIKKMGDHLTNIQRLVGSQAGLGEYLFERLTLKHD
Method in brief: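 Horse-spleen apoferritin (10 uM) in PBS with 50% saturated 1-aminoanthracene; compounds pin-transferred, 10 min at room temperature. Fluorescence read at 380/535 nm, normalized to free 1-AMA and 1-AMA/apoferritin values; four-parameter Hill fit.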

[8] = molecular target: ATP-dependent DNA helicase Q1 (Homo sapiens) (UniProt P46063); assay: qHTS Validation Assay for Inhibitors of RecQ-Like Dna Helicase 1 (RECQ1) (AID 2353)
Chain of ATP-dependent DNA helicase Q1 (Homo sapiens) (P46063 whole entry, looked up): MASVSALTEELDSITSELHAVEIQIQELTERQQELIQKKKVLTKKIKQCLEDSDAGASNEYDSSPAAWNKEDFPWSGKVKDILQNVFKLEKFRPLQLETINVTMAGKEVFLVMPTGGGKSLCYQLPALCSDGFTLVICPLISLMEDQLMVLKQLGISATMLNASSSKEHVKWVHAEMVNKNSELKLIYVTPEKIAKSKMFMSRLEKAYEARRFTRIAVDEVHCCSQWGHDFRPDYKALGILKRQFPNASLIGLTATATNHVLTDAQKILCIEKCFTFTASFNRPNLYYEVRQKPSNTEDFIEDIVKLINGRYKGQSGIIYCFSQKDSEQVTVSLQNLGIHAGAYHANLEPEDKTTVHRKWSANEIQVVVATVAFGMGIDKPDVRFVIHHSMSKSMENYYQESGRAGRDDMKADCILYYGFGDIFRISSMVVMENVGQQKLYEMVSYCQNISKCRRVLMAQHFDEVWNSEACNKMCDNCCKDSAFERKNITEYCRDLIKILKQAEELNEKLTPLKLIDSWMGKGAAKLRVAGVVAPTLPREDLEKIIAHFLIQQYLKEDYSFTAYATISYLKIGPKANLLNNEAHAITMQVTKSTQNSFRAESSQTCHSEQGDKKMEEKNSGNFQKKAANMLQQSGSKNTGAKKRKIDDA
Method in brief: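 RECQ1T1 50 nM; forked duplex (20 bp + 30-nt ss tails) 200 nM, ATP 2 mM final; pH 8.0, 2 mM MgCl2, 2.5 ug/ml poly(dI-dC); 15 min compound preincubation; discontinuous kinetic read over 2 h at RT.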

[9] = molecular target: RecQ-like DNA helicase BLM (Homo sapiens) (UniProt P54132); assay: qHTS Validation Assay for Inhibitors of Bloom's syndrome helicase (BLM) (AID 2364)
Chain of RecQ-like DNA helicase BLM (Homo sapiens) (P54132 whole entry, looked up): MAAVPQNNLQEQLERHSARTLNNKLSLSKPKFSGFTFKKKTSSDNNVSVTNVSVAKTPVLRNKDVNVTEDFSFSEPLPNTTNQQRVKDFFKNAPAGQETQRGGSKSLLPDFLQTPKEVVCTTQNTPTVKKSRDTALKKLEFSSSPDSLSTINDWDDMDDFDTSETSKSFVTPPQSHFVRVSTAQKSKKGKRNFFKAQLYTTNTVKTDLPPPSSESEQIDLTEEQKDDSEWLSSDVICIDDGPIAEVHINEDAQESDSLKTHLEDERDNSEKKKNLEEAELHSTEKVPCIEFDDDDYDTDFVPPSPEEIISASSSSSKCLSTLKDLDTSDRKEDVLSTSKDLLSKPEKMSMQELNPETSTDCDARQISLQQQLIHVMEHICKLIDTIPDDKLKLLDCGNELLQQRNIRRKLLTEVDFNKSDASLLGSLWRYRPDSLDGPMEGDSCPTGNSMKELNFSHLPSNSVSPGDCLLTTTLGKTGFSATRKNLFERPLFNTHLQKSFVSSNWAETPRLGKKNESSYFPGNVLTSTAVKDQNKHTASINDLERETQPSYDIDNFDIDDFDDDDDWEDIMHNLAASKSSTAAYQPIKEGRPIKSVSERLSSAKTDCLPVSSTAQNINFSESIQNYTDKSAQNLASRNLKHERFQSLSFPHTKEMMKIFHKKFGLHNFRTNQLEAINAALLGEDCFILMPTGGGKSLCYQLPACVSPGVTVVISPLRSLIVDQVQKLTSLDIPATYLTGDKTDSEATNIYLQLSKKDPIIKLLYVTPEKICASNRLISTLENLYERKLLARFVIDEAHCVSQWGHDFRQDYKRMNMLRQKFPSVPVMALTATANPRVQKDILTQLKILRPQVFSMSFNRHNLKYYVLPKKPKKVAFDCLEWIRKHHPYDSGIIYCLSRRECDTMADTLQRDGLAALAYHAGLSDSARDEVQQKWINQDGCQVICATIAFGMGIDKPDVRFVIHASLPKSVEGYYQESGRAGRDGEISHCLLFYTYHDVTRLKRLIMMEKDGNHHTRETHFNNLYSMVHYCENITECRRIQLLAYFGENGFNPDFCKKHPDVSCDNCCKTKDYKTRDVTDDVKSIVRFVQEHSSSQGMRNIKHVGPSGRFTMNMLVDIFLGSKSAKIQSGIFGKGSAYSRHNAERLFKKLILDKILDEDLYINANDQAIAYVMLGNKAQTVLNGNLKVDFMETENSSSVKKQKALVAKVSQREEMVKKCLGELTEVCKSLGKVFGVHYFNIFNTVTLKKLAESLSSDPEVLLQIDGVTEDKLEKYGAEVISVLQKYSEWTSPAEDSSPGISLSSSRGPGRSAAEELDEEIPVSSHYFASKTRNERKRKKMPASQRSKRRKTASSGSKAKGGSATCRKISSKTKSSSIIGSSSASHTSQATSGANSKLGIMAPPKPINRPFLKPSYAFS
Method in brief: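 BLM 50 nM in 25 mM Tris-HCl pH 8.0, 5 mM NaCl, 2 mM MgCl2, 1 mM DTT, 0.01% Tween-20, 2.5 ug/ml poly(dI-dC); 15 min cpd preinc, RT. Start: 200 nM forked DNA + 2 mM ATP (final). TAMRA read, 2 reads 2 h apart.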

[10] = qHTS Assay for Identification of Small Molecule Inducers of Hypoxia Response (AID 2120; active means well fitted curve in the direction sought with a large enough effect in the signal ratio, with a control signal flat, not every such curve was filed as active; the % refers to the signal ratio)
Method in brief: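 HRE-bla ME-180, 2500 cells/well, 0.5% dialyzed FBS medium; cpd titration, 17 h 37 degrees C; CCF4 2.5 h RT; Ex 405, Em 460/530 ratio -> %Activity, AC50.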

Measured: outcome

N=c1ccn2c(n1)O[C@H]1[C@@H](O)[C@@H](CO)O[C@H]12
not listed: [10]
inactive: all other assays above

Cc1cc(O)c2c(c1)C(=O)c1cccc(O)c1C2=O
inactive: [10]

— PubChem BioAssay (NCATS)
